The full data set covers some 7,900 targets. This sample favours those with a hit. About 0.6% of all pairs of compound and target were hits. A number with no mark means an inactive call.

The results in this text go back to the supplement of paper PMC10849652.

Chain of UniProt Q14151 (Q14151 whole entry, looked up): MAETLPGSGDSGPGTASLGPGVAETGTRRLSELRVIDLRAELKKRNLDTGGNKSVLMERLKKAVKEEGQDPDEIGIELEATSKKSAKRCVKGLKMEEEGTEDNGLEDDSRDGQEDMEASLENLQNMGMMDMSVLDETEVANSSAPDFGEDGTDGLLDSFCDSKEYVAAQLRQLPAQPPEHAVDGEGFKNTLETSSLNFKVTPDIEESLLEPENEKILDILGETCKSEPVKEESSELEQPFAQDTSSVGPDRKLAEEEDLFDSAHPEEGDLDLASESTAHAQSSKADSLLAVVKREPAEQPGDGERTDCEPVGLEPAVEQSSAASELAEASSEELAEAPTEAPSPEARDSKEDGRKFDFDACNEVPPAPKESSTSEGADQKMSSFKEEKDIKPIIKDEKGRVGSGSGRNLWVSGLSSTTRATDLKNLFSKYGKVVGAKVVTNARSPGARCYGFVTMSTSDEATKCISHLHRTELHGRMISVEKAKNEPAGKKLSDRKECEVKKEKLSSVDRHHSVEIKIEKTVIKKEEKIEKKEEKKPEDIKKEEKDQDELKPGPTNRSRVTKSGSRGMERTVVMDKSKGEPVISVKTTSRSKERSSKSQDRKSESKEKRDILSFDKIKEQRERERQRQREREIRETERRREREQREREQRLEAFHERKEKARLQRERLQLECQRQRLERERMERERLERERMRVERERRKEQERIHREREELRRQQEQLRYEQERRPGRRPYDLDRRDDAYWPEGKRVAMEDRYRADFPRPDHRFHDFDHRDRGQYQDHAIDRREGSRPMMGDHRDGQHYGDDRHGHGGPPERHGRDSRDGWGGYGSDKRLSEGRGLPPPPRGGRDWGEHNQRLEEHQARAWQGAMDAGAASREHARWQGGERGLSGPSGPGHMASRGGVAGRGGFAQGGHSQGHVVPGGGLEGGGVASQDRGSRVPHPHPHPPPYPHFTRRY
Chain of UniProt O43665 (O43665 whole entry, looked up): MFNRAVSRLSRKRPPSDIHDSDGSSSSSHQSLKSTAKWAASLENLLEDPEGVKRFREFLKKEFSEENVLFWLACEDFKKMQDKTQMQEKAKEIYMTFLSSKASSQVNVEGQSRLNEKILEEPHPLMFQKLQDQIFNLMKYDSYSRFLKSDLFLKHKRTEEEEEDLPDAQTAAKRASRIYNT
Chain of UniProt Q8TDY2 (Q8TDY2 whole entry, looked up): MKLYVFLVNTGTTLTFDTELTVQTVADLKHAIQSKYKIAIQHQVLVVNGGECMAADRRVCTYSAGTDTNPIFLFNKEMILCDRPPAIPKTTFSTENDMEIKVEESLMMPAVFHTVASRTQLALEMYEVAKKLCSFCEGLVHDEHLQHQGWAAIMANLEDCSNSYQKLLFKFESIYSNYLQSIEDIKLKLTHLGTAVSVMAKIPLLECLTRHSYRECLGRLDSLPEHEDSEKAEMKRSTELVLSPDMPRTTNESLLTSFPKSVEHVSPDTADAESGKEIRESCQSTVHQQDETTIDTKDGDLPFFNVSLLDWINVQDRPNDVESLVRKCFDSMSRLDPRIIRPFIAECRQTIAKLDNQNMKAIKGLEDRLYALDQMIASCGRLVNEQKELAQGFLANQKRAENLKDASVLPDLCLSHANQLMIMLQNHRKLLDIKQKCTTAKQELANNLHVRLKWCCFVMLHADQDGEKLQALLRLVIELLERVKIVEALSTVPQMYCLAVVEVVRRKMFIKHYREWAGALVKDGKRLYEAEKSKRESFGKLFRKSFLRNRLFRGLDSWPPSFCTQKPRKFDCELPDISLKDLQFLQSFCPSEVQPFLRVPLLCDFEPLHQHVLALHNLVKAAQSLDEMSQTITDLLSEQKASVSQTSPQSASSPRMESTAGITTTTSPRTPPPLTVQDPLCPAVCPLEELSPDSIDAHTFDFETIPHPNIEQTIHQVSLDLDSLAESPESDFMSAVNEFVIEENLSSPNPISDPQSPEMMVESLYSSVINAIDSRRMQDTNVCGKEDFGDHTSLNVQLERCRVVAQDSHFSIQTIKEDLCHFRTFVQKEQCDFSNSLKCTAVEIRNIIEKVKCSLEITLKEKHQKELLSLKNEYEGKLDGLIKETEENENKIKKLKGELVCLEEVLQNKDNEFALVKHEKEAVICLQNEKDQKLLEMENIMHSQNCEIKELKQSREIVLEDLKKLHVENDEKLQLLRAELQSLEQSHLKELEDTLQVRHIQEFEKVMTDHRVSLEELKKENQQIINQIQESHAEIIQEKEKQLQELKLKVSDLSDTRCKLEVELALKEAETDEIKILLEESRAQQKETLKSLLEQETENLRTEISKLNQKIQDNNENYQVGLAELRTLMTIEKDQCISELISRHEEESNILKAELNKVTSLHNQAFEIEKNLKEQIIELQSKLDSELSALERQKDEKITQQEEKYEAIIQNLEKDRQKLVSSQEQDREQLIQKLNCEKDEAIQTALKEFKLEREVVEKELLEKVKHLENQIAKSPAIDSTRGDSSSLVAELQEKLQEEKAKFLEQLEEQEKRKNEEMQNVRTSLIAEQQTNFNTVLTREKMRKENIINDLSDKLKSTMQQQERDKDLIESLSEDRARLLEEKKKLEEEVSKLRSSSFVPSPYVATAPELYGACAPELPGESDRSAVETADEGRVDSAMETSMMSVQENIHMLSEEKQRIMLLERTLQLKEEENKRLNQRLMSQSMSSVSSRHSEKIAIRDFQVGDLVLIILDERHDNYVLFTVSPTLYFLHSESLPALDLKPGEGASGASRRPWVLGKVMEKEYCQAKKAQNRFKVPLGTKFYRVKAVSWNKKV
Chain of UniProt P63208 (P63208 whole entry, looked up): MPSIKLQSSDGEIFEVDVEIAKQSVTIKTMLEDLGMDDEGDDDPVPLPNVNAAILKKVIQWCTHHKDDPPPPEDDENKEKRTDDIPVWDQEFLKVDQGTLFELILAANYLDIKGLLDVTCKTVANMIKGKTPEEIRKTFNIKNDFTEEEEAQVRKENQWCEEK
Chain of UniProt Q9NX18 (Q9NX18 whole entry, looked up): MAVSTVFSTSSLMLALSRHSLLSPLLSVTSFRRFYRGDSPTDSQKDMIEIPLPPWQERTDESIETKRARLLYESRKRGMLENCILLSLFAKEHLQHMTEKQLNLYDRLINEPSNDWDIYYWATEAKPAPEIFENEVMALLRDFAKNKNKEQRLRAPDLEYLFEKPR
Chain of UniProt Q01974 (Q01974 whole entry, looked up): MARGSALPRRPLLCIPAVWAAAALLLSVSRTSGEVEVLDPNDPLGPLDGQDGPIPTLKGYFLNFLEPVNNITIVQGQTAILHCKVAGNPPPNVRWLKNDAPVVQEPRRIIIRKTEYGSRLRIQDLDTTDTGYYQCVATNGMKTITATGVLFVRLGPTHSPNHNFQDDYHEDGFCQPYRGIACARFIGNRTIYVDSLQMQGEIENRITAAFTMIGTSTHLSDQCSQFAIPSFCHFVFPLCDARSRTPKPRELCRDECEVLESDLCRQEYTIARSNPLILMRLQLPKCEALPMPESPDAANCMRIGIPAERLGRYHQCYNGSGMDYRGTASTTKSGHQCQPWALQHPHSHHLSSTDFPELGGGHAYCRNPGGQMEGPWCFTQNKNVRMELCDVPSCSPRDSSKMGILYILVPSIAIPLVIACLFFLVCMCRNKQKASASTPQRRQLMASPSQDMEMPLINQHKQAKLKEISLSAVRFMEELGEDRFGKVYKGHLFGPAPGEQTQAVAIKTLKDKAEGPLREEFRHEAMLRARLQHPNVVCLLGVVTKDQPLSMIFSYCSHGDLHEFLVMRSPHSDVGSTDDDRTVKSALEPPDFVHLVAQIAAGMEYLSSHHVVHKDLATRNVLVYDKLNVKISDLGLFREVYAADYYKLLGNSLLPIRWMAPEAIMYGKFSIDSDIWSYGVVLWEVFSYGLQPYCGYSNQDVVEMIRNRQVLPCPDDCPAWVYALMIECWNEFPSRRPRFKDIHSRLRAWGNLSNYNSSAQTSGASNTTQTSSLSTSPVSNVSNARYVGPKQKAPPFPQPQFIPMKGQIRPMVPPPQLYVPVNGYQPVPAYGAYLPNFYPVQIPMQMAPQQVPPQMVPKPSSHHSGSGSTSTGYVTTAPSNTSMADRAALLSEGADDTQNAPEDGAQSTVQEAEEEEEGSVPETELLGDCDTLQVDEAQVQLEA
Chain of UniProt Q13530 (Q13530 whole entry, looked up): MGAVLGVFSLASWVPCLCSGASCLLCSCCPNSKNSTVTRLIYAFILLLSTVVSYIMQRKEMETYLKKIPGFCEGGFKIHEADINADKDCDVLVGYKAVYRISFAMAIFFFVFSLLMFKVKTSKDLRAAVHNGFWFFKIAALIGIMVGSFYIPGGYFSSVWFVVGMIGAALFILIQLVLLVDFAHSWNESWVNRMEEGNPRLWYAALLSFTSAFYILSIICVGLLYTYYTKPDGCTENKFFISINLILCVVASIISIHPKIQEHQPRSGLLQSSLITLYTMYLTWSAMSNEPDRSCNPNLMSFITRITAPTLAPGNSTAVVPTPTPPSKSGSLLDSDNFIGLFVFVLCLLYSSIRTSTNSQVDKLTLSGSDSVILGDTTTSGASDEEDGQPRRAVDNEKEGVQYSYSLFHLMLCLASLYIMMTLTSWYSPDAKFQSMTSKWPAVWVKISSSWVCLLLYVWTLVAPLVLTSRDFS
Chain of UniProt O00767 (O00767 whole entry, looked up): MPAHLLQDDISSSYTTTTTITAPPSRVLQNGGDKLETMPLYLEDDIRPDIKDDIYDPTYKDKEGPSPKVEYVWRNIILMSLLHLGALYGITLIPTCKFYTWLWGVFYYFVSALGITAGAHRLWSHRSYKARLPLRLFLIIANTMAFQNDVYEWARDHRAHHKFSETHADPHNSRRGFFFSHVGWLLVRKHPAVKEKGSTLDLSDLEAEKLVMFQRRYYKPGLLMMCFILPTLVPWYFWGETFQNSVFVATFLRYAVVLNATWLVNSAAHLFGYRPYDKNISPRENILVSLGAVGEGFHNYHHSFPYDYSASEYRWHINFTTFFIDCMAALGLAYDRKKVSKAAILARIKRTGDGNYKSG

Compound in one assay: Cn1cc(-c2ccc3nnc(C(F)(F)c4ccc5ncccc5c4)n3n2)cn1
The assay can be described thus: log2 fold change, soluble protein after heating vs DMSO (PISA); higher = thermal stabilisation; K562 cells, 10 uM, 30 min; active = over 0.2 and 3.5 SD of the protein, either way, in both replicates (recomputed). The method, boiled down:
(§1)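 Values are thermal stability changes relative to control samples and are taken from duplicates. They are stated as log2 fold changes. Before quantification by TMTpro 16plex LC-MS/MS with equalised channel sums, K562 cells at 2×10^6 cells/mL were treated with 10 μM compound for 30 min, heated in aliquots for 3 min across 48°C-58°C, pooled, extracted in PBS with 0.5% NP-40 at 4°C, and centrifuged at 21,000xg for 90 min to give the soluble supernatant.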
For the target SIDT2 isoform 2 (UniProt Q8NBJ9), the log2 fold change is 0.038.

Regarding ROR2 (UniProt Q01974), the log2 fold change was -0.041.

RAP1GDS1 isoform 5 (UniProt P52306): the log2 fold change was 0.03.

Consider SKP1 (UniProt P63208), for which the log2 fold change was -0.017.

For the target REL (UniProt Q04864), the log2 fold change was 0.059.

For SERINC3 (UniProt Q13530), the log2 fold change was -0.077.

On to RPS9 (UniProt P46781), for which the log2 fold change was -0.088.

RB1CC1 (UniProt Q8TDY2): the log2 fold change is 0.017.

On to SAFB2 (UniProt Q14151), for which the log2 fold change is -0.058.

With RAB3IL1 (UniProt Q8TBN0), the log2 fold change is 0.002.

Regarding RPS6KA1 isoform 2 (UniProt Q15418), the log2 fold change is 0.

For RPRD1B (UniProt Q9NQG5), the log2 fold change is -0.035.

Consider RPS3 (UniProt P23396), for which the log2 fold change is -0.028.

Regarding SEC24A (UniProt O95486), the log2 fold change was 0.016.

Take SCCPDH (UniProt Q8NBX0): the log2 fold change is -0.074.

Regarding RPS27A (UniProt P62979), the log2 fold change is 0.

On to ROCK2 (UniProt O75116), for which the log2 fold change is 0.014.

For SACM1L (UniProt Q9NTJ5), the log2 fold change was 0.

Turning to RPA1 (UniProt P27694), the log2 fold change is 0.015.

Consider RNASEH2A (UniProt O75792), for which the log2 fold change is 0.038.

Take RGS10 (UniProt O43665): the log2 fold change is -0.031.

Regarding SDHAF2 (UniProt Q9NX18), the log2 fold change is 0.017.

Take SEPTIN5 (UniProt Q99719): the log2 fold change was 0.025.

In the case of SAMD4B (UniProt Q5PRF9), the log2 fold change was -0.042.

For the target SCD (UniProt O00767), the log2 fold change is 0.034.

In the case of SEC23IP (UniProt Q9Y6Y8), the log2 fold change is 0.009.

Regarding SLC18B1 (UniProt Q6NT16), the log2 fold change was 0.198.

Consider SAAL1 (UniProt Q96ER3), for which the log2 fold change was 0.

With SENP6 (UniProt Q9GZR1), the log2 fold change was -0.013.

Turning to RPS12 (UniProt P25398), the log2 fold change was -0.004.

Turning to RANBP2 (UniProt P49792), the log2 fold change was -0.051.

As to RETREG3 (UniProt Q86VR2), the log2 fold change was 0.11.

Compound in another assay: Cn1cncc1[C@@](N)(c1ccc(Cl)cc1)c1ccc2c(c1)c(-c1cccc(Cl)c1)cc(=O)n2C [tipifarnib]
Described as above. The method, boiled down: as §1
In the case of SIDT2 isoform 2 (UniProt Q8NBJ9), the log2 fold change is 0.073.

As for ROR2 (UniProt Q01974), the log2 fold change is 0.03.

For the target RAP1GDS1 isoform 5 (UniProt P52306), the log2 fold change was -0.041.

As for SKP1 (UniProt P63208), the log2 fold change is -0.06.

On to REL (UniProt Q04864), for which the log2 fold change was -0.011.

Regarding SERINC3 (UniProt Q13530), the log2 fold change is -0.115.

As to RPS9 (UniProt P46781), the log2 fold change was 0.067.

Turning to RB1CC1 (UniProt Q8TDY2), the log2 fold change was -0.069.

On to SAFB2 (UniProt Q14151), for which the log2 fold change was 0.085.

As to RAB3IL1 (UniProt Q8TBN0), the log2 fold change was -0.051.

For RPS6KA1 isoform 2 (UniProt Q15418), the log2 fold change was -0.056.

Turning to RPRD1B (UniProt Q9NQG5), the log2 fold change was -0.039.

Consider RPS3 (UniProt P23396), for which the log2 fold change is 0.075.

As to SEC24A (UniProt O95486), the log2 fold change was -0.005.

For the target SCCPDH (UniProt Q8NBX0), the log2 fold change is 0.419 (active).

Consider RPS27A (UniProt P62979), for which the log2 fold change was 0.079.

Regarding ROCK2 (UniProt O75116), the log2 fold change is -0.008.

On to SACM1L (UniProt Q9NTJ5), for which the log2 fold change was -0.024.

In the case of RPA1 (UniProt P27694), the log2 fold change is -0.074.

As for RNASEH2A (UniProt O75792), the log2 fold change was -0.003.

With RGS10 (UniProt O43665), the log2 fold change is -0.043.

SDHAF2 (UniProt Q9NX18): the log2 fold change was 0.007.

In the case of SEPTIN5 (UniProt Q99719), the log2 fold change is -0.024.

Take SAMD4B (UniProt Q5PRF9): the log2 fold change was 0.09.

Consider SCD (UniProt O00767), for which the log2 fold change was 0.075.

For the target SEC23IP (UniProt Q9Y6Y8), the log2 fold change was -0.057.

SLC18B1 (UniProt Q6NT16): the log2 fold change is -0.029.

As for SAAL1 (UniProt Q96ER3), the log2 fold change is -0.053.

For SENP6 (UniProt Q9GZR1), the log2 fold change was 0.025.

RPS12 (UniProt P25398): the log2 fold change is 0.049.

Regarding RANBP2 (UniProt P49792), the log2 fold change was -0.036.

RETREG3 (UniProt Q86VR2): the log2 fold change is -0.034.

Compound in another assay: FC(F)(F)c1ccc(/C=C/c2nc(COc3ccc(CCCCn4ccnn4)cc3)co2)cc1 [mubritinib]
Described as above. The essentials:
as §1
As to SIDT2 isoform 2 (UniProt Q8NBJ9), the log2 fold change is -0.001.

Consider ROR2 (UniProt Q01974), for which the log2 fold change was 0.029.

RAP1GDS1 isoform 5 (UniProt P52306): the log2 fold change is 0.026.

Regarding SKP1 (UniProt P63208), the log2 fold change is -0.001.

As to REL (UniProt Q04864), the log2 fold change was 0.034.

On to SERINC3 (UniProt Q13530), for which the log2 fold change is 0.009.

For RPS9 (UniProt P46781), the log2 fold change is -0.09.

As to RB1CC1 (UniProt Q8TDY2), the log2 fold change was 0.026.

Regarding SAFB2 (UniProt Q14151), the log2 fold change was -0.077.

As for RAB3IL1 (UniProt Q8TBN0), the log2 fold change was 0.017.

With RPS6KA1 isoform 2 (UniProt Q15418), the log2 fold change was 0.041.

As for RPRD1B (UniProt Q9NQG5), the log2 fold change is 0.032.

With RPS3 (UniProt P23396), the log2 fold change was -0.045.

As for SEC24A (UniProt O95486), the log2 fold change was 0.017.

For the target SCCPDH (UniProt Q8NBX0), the log2 fold change was 0.104.

With RPS27A (UniProt P62979), the log2 fold change was -0.121.

Consider ROCK2 (UniProt O75116), for which the log2 fold change is 0.013.

For SACM1L (UniProt Q9NTJ5), the log2 fold change was -0.002.

In the case of RPA1 (UniProt P27694), the log2 fold change is 0.026.

Regarding RNASEH2A (UniProt O75792), the log2 fold change is 0.059.

On to RGS10 (UniProt O43665), for which the log2 fold change is -0.019.

Turning to SDHAF2 (UniProt Q9NX18), the log2 fold change is 0.058.

In the case of SEPTIN5 (UniProt Q99719), the log2 fold change is 0.007.

Turning to SCD (UniProt O00767), the log2 fold change is 0.019.

For the target SEC23IP (UniProt Q9Y6Y8), the log2 fold change was 0.014.

As for SLC18B1 (UniProt Q6NT16), the log2 fold change is -0.018.

In the case of SAAL1 (UniProt Q96ER3), the log2 fold change is 0.109.

In the case of SENP6 (UniProt Q9GZR1), the log2 fold change is 0.053.

In the case of RPS12 (UniProt P25398), the log2 fold change was -0.08.

RANBP2 (UniProt P49792): the log2 fold change is -0.073.

Regarding RETREG3 (UniProt Q86VR2), the log2 fold change is 0.
